Assay results taken from PubChem BioAssay AID651744 (Broad Institute, 2012).
Out of some 5,600 compounds screened, about 3,100 (55%) were called active. Not shown: some 3% with an inconclusive outcome.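 How the source made its calls: active means mean loss of cell viability signal at or above a set limit, and enough replicates individually reaching it; inconclusive means meets only the mean limit or only the replicate share; inactive means meets neither condition.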 So high a share suggests a set chosen from earlier hits. These entries were drawn from the full list.

Experiment: viability loss of mouse 3T3 cells – cell-based, cherry-pick, single point, set 2, cytotoxicity control, confirmation (AID 651744);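 further: 0% = median of neutral control wells and 100% = median of positive control wells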
Conditions: NIH/3T3 viability, CellTiter-Glo ATP luminescence, 90 h; at 24.9 µM; hits give high values

Structure (SMILES)	inhibition
C[C@@H]1CCCCO[C@@H](CN(C)Cc2ccc(Cl)c(Cl)c2)[C@H](C)CN([C@H](C)CO)C(=O)c2cc(NC(=O)Nc3ccc(F)cc3)ccc2O1	1.24% (inactive)
C[C@@H]1CN([C@@H](C)CO)S(=O)(=O)c2ccc(-c3cccc(F)c3)cc2O[C@@H]1CN(C)S(=O)(=O)c1ccccc1	57.2% (active)
CC(=O)NC[C@@H]1[C@@H](c2ccc(-c3ccccc3F)cc2)[C@@H](CO)N1C(=O)C1CC1	-15.5% (inactive)
Cc1ccc(S(=O)(=O)N(C)C[C@@H]2Oc3c(NC(=O)c4nc5ccccc5s4)cccc3C(=O)N([C@H](C)CO)C[C@@H]2C)cc1	49% (active)
C[C@@H]1CN([C@H](C)CO)C(=O)c2cc(NC(=O)Nc3ccc(F)cc3)ccc2O[C@@H](C)CCCCO[C@@H]1CN(C)CC1CCCCC1	102% (active)
Cc1ccc(-c2ccc3c(c2)O[C@H](CN(C)C)[C@@H](C)CN([C@H](C)CO)S3(=O)=O)cc1	25.3% (active)
C[C@@H]1CN([C@@H](C)CO)C(=O)CCCn2cc(nn2)CO[C@@H]1CN(C)S(=O)(=O)c1ccccc1F	-3.5% (inactive)
C[C@H]1CCCCO[C@@H](CN(C)C(=O)NC2CCCCC2)[C@@H](C)CN([C@@H](C)CO)C(=O)c2cc(NS(=O)(=O)c3ccc(Cl)cc3)ccc2O1	15.4% (inactive)
C[C@H](CO)N1C[C@H](C)[C@H](CN(C)Cc2ccc(C(F)(F)F)cc2)Oc2ccc(NS(=O)(=O)c3ccc(Cl)cc3)cc2C1=O	101% (active)
Cc1ccc(S(=O)(=O)N(C)C[C@H]2OCCCC[C@H](C)Oc3ccc(NC(=O)Cc4ccccc4)cc3C(=O)N([C@@H](C)CO)C[C@@H]2C)cc1	-4.04% (inactive)
C[C@H]1CCCCO[C@H](CN(C)S(=O)(=O)c2ccc(Cl)cc2)[C@@H](C)CN([C@@H](C)CO)C(=O)c2cc(NC(=O)Nc3ccc4c(c3)OCO4)ccc2O1	7.66% (inactive)
COc1ccc(S(=O)(=O)N(C)C[C@H]2OCCCC[C@H](C)Oc3ccc(NS(=O)(=O)c4ccc(F)cc4)cc3C(=O)N([C@@H](C)CO)C[C@@H]2C)cc1	-33.1% (inactive)
Cc1ccc(S(=O)(=O)N(C)C[C@@H]2Oc3ncc(-c4cc5ccccc5o4)cc3C(=O)N([C@H](C)CO)C[C@@H]2C)cc1	14.8% (inactive)
C[C@@H]1CN([C@@H](C)CO)S(=O)(=O)c2ccc(C#CCN(C)C)cc2O[C@H]1CN(C)C(=O)C1CC1	15.6% (inactive)
COc1ccc(S(=O)(=O)N2CCCCN3[C@H](C2)[C@H](c2ccc(C#CCC(C)C)cc2)[C@@H]3CO)cc1	64.2% (active)
C[C@H]1CN([C@@H](C)CO)S(=O)(=O)c2ccc(C#CCN(C)C)cc2O[C@@H]1CN(C)Cc1ccc(F)cc1	105% (active)
C[C@@H]1CN([C@H](C)CO)S(=O)(=O)c2ccc(C#CC3CCCC3)cc2O[C@@H]1CN(C)C(=O)Cc1ccncc1	85.1% (active)
Cc1ccc(S(=O)(=O)Nc2ccc3c(c2)C(=O)N([C@H](C)CO)C[C@H](C)[C@H](CN(C)C(=O)Nc2ccc(F)cc2)OCCCC[C@H](C)O3)cc1	1.65% (inactive)
C/C=C/c1ccc([C@H]2[C@H]3CN(S(=O)(=O)c4ccccc4)CCCCN3[C@H]2CO)cc1	87.7% (active)
CCC(=O)N1CC[C@@H]2[C@@H](CO)N(C)c3ccc(-c4cccc(OC)c4)cc3[C@@H]21	-5.88% (inactive)
OC[C@@H]1[C@H](c2ccc(C#CC3CC3)cc2)[C@@H]2CN(CCC(F)(F)F)CCCCN12	102% (active)
C[C@@H]1CCCCO[C@@H](CN(C)C(=O)Nc2ccc(F)cc2)[C@H](C)CN([C@H](C)CO)C(=O)c2cc(NC(=O)Nc3cccc4ccccc34)ccc2O1	-7.66% (inactive)
CC(C)NC(=O)Nc1ccc2c(c1)C(=O)N([C@@H](C)CO)C[C@H](C)[C@H](CN(C)S(=O)(=O)c1ccc(Cl)cc1)OCCCC[C@H](C)O2	14% (inactive)
Cc1noc(C)c1S(=O)(=O)Nc1ccc2c(c1)C(=O)N([C@@H](C)CO)C[C@H](C)[C@@H](CN(C)C(=O)Nc1cccc3ccccc13)OCCCC[C@H](C)O2	13.2% (inactive)
C[C@@H]1CCCCO[C@@H](CN(C)Cc2ccc(C(F)(F)F)cc2)[C@@H](C)CN([C@H](C)CO)C(=O)c2cc(NC(=O)Nc3ccccc3)ccc2O1	-8.84% (inactive)
O=C(c1ccc(F)cc1)N1CCCCN2[C@H](C1)[C@@H](c1ccc(C#CC3(O)CCCC3)cc1)[C@@H]2CO	18% (inactive)
C[C@@H]1CN([C@@H](C)CO)C(=O)c2cc(C#Cc3ccccc3)cnc2O[C@H]1CN(C)C(=O)c1ccccn1	34.3% (active)
C[C@@H]1CCCCO[C@H](CN(C)C(=O)CCC(F)(F)F)[C@H](C)CN([C@H](C)CO)C(=O)c2cc(NS(C)(=O)=O)ccc2O1	4.09% (inactive)

Structure (SMILES)	inhibition
O=C(Cc1ccccc1)N1CC[C@H]2[C@H](CO)Nc3ccc(-c4ccccc4F)cc3[C@H]21	48.1% (active)
O=C(c1ccncc1)N1CCCCN2[C@H](CO)[C@H](c3ccc(-c4ccccc4)cc3)[C@H]2C1	5.4% (inactive)
COc1cccc(S(=O)(=O)N2CCCCN3[C@H](C2)[C@H](c2ccc(C#CC(C)C)cc2)[C@@H]3CO)c1	26.4% (inactive)
COc1ccc(CN(C)C[C@H]2Oc3ccc(NS(=O)(=O)c4ccc(Cl)cc4)cc3CC(=O)N([C@@H](C)CO)C[C@H]2C)cc1	36.9% (active)
CN(C)C(=O)c1ccc(-c2ccc([C@@H]3[C@H](CO)N4CCCCN(S(C)(=O)=O)C[C@@H]34)cc2)cc1	6.63% (inactive)
C[C@@H]1CN([C@H](C)CO)C(=O)c2cc(/C=C/c3ccccc3)cnc2O[C@@H]1CN(C)Cc1ccncc1	26.2% (active)
CN1c2ccc(-c3ccccc3)cc2[C@H]2[C@H](CCN2C(=O)Cc2ccccn2)[C@H]1CO	9.27% (inactive)
C[C@@H]1CN([C@H](C)CO)C(=O)c2cc(C#Cc3ccccn3)cnc2O[C@H]1CN(C)Cc1ccccc1	-11.5% (inactive)
O=S(=O)(c1ccccc1)N1CC[C@@H]2[C@@H](CO)Nc3ccc(C#Cc4cccc(F)c4)cc3[C@@H]21	52.5% (active)
CCCN(C)C[C@H]1Oc2cc(C#CC3CCCC3)ccc2S(=O)(=O)N([C@H](C)CO)C[C@@H]1C	105% (active)
C[C@H](CO)N1C[C@H](C)[C@H](CN(C)S(=O)(=O)c2ccccc2)Oc2ncc(-c3cccc(C(F)(F)F)c3)cc2C1=O	41.1% (active)
C[C@@H]1CN([C@@H](C)CO)S(=O)(=O)c2ccc(/C=C/c3ccccc3)cc2O[C@H]1CN(C)Cc1ccccc1	72.5% (active)
C[C@H]1CCCCO[C@H](CN(C)Cc2ccccc2)[C@@H](C)CN([C@@H](C)CO)C(=O)c2cc(NC(=O)c3ccccc3)ccc2O1	40.7% (active)
C[C@H]1CN([C@@H](C)CO)C(=O)c2cccc(NS(=O)(=O)c3cn(C)cn3)c2O[C@@H]1CN(C)CC1CCCCC1	0.698% (inactive)
C[C@@H]1CN([C@H](C)CO)S(=O)(=O)c2ccc(C#CCC3CCCC3)cc2O[C@H]1CN(C)C(=O)CC1CC1	103% (active)
COc1ccc(S(=O)(=O)Nc2ccc3c(c2)C(=O)N([C@@H](C)CO)C[C@H](C)[C@@H](CN(C)Cc2ccc(C(F)(F)F)cc2)O3)cc1	5.53% (inactive)
C[C@@H]1CCCCO[C@H](CN(C)C(=O)NC2CCCCC2)[C@H](C)CN([C@H](C)CO)C(=O)c2cc(NS(=O)(=O)c3ccc(Cl)cc3)ccc2O1	-1.41% (inactive)
COCC#Cc1ccc([C@@H]2[C@H](CO)N3CCCCN(C(=O)CN(C)C)C[C@@H]23)cc1	-6.74% (inactive)
C[C@@H]1CN([C@H](C)CO)C(=O)c2cc(NC(=O)Nc3ccc(F)cc3)ccc2O[C@@H](C)CCCCO[C@H]1CN(C)Cc1ccc(Cl)c(Cl)c1	81.1% (active)
CC(C)CC#Cc1ccc2c(c1)O[C@H](CN(C)Cc1cccnc1)[C@H](C)CN([C@@H](C)CO)S2(=O)=O	97% (active)
O=S(=O)(c1ccccc1)N1CC[C@@H]2[C@@H](CO)Nc3ccc(-c4ccccc4F)cc3[C@@H]21	23.8% (inactive)
C[C@H](CO)N1C[C@H](C)[C@@H](CN(C)C(=O)Nc2cc(F)ccc2F)Oc2cc(C#CC3CC3)ccc2S1(=O)=O	55.6% (active)
CC(C)CC#Cc1ccc2c(c1)O[C@H](CN(C)Cc1ccncc1)[C@H](C)CN([C@H](C)CO)S2(=O)=O	104% (active)
COc1ccccc1-c1ccc2c(c1)O[C@@H](CN(C)C)[C@H](C)CN([C@H](C)CO)S2(=O)=O	19.5% (inactive)
Cc1ccc(S(=O)(=O)Nc2ccc3c(c2)C(=O)N([C@@H](C)CO)C[C@@H](C)[C@H](CN(C)C(=O)Nc2cccc4ccccc24)OCCCC[C@H](C)O3)cc1	14.8% (inactive)
C[C@@H]1CN([C@@H](C)CO)C(=O)c2cc(NC(=O)C3CCCCC3)ccc2O[C@@H](C)CCCCO[C@H]1CN(C)Cc1ccncc1	-15.9% (inactive)
OC[C@@H]1[C@H](c2ccc(C#CC3(O)CCCC3)cc2)[C@H]2CN(Cc3cncnc3)CCCCN12	16.8% (inactive)
